Assay outcomes as filed in PubChem.
Pol beta inh: blocks human DNA polymerase beta activity | Pol beta primer extension/strand displacement, fluorescence kinetic | Potency, µM (titrated, usually from 114 µM), for the others: at the top dose activity change, negative = inhibition, actives largely listed as inhibitors | P06746 | 1.3% of 340,000 active; note: % is set by controls: 0 for no effect and ±100 for the full control effect
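Kinetic readout of DNA synthesis with strand displacement by Pol beta. Compound and 10 nM enzyme sit 15 min at room temperature; 50 nM substrate starts the reaction, read immediately and at 10 min.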
GLS inhibitor: glutaminase GLS (human) inhibition; 0.21% of 410,000 active; O94925; GLS enzymatic activity, qHTS titration; Potency, µM (top dose mostly 45.5 µM), inactives show at the highest dose activity change, negative = inhibition, usual class: inhibitors; note: % is set by controls: 0 for no effect and ±100 for the full control effect
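Compounds were pin-transferred onto hKGA, after which L-glutamine (1 mM solution) and a detection mix of glutamate oxidase, HRP and Amplex Red were added. Initial and 30 min RT fluorescence reads were collected.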
POLI inh: inhibitors of human DNA polymerase iota. 1% of 390,000 active. AID 588590. Pol iota fluorescent replication assay, 10 min. Potency, µM (titrated, usually from 115 µM), inactives show at the highest dose activity, negative = inhibition, usual class: inhibitors
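Fluorescent replication assay read twice, at 0 min and 10 min after adding 50 nM (final) substrate. Enzyme (10 nM) and compounds were first incubated 15 min at room temperature; enzyme-free buffer wells were negative controls.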
GCN5L2 inh: inhibitors of human GCN5L2 histone acetyltransferase | Q92830 | Potency, µM (doses to about 58.9 µM), inactives show at the highest dose activity change, negative = inhibition, usual class: inhibitors | 0.21% of 390,000 active | GCN5L2 HAT assay, ThioGlo1 CoA-SH fluorescence; note: % is set by controls: 0 for no effect and ±100 for the full control effect
Target sequence (Q92830 whole entry, looked up): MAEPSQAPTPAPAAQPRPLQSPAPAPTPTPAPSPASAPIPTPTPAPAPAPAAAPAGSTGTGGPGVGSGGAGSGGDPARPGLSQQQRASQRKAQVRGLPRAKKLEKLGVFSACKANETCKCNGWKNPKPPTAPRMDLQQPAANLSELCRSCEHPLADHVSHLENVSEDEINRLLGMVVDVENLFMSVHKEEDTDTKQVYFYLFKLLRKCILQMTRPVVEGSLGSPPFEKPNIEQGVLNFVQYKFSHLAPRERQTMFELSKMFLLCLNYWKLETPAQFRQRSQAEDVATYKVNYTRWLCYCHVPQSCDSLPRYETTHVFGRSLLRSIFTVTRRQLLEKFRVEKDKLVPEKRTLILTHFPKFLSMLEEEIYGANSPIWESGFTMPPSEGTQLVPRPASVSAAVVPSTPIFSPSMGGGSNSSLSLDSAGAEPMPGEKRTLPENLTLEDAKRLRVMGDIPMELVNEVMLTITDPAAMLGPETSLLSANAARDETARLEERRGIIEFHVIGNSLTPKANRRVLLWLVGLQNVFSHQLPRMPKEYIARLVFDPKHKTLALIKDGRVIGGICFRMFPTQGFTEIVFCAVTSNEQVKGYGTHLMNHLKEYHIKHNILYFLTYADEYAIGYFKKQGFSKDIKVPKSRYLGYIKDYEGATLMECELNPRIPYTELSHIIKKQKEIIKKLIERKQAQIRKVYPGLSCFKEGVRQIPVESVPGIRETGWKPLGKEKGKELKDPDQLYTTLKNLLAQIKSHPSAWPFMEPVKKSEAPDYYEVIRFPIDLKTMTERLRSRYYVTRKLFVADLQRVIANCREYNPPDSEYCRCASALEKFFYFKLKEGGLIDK
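Fluorescence readout, Ex340nm/Em540nm: ThioGlo1 (50uM final) reacts with free CoA thiol released as 20nM GCN5L2 acetylates H3(1-25) peptide (75uM) using acetyl-CoA (70uM). Compound and enzyme sat 15 min beforehand; 20 min room-temperature reaction.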
POLK inh: blocks human DNA polymerase kappa activity | purified Pol kappa, fluorescent DNA synthesis assay, 10 min | Q9UBT6 | Potency, µM (top dose mostly 107 µM), for inactives: at the top dose activity, negative = inhibition, hits mostly inhibitors | 0.53% of 400,000 active; note: % is set by controls: 0 for no effect and ±100 for the full control effect
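Enzyme at 10 nM met test compounds for 15 min at room temperature. Substrate addition (50 nM final) began the reaction, which was monitored by fluorescence at 0 and 10 min.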
Pol eta inh: inhibitors of human DNA polymerase eta; 1.2% of 390,000 active; Q9Y253; Potency, µM (series often up to 114 µM), for inactives: at the top dose activity change, negative = inhibition, actives largely listed as inhibitors; recombinant Pol eta, fluorescent DNA replication assay; note: % is set by controls: 0 for no effect and ±100 for the full control effect
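Fluorescent replication assay: 50 nM final substrate added after a 15 min room-temperature compound preincubation with 10 nM enzyme. Signal taken at 0 min and again at 10 min.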
* hit, by the source's call; [ ] = remark or other dose. The list is not random: actives were taken first. Their share in the collection is about 2.4%. Calls come from the whole dose curve; as a rule, active = well fitted inhibition curve with a large enough effect; inconclusive = small, poorly fitted or top-dose-only effect, or another doubt; inactive = no such curve, though single readings can be large or run the other way. Potency is the fitted concentration of half-maximal effect.

Results for COc1ccc(NC(=O)Cn2c(SCc3c(F)cccc3Cl)nc3ccncc32)cc1OC ?
Pol beta inh: 21%; GLS inhibitor: -9%; POLI inh: -10%; GCN5L2 inh: -19%; POLK inh: -7%; Pol eta inh: -2%

How did CCC(C)NC(=O)CCCN1C(=O)CCn2nc(-c3cccn3C)cc21 (stereo unspecified) do in these assays?
Pol beta inh: -8%; GLS inhibitor: 7%; POLI inh: 31%; GCN5L2 inh: -12%; POLK inh: -5%[60.1 µM]; Pol eta inh: -20%

What do the screens show for `CCOc1ccc(C(=O)NCCCCNC(=O)c2ccc(OCC)cc2)cc1`?
Pol beta inh: 8%; GLS inhibitor: 5%; POLI inh: 101%; GCN5L2 inh: 35µM*; POLK inh: -6%; Pol eta inh: 0%

How did CN(CC(=O)Nc1ccc(Cl)cc1)C(=O)CCc1ccccc1 do in these assays?
Pol beta inh: 8%; GLS inhibitor: -11%; POLI inh: 89µM*; GCN5L2 inh: -3%; POLK inh: -8%; Pol eta inh: -22%

What do the screens show for `CC(C)c1ccc(NC(=O)CSc2nc(=O)n(Cc3cccnc3)c3c2CCC3)cc1`?
Pol beta inh: 1%; GLS inhibitor: -9%; POLI inh: 1%; GCN5L2 inh: -9%; POLK inh: -12%[60.1 µM]; Pol eta inh: -6%

How did COc1cc(/C=C2/C(=O)N(c3ccc(C(=O)O)cc3)N=C2C)cc(OC)c1O do in these assays?
Pol beta inh: 13%; GLS inhibitor: 31%; POLI inh: 1.6µM*; GCN5L2 inh: -13%; POLK inh: -21%; Pol eta inh: inconclusive

What do the screens show for `Cc1cc(C)cc(NC(=O)CN(C)S(=O)(=O)c2ccc3c(c2)CCC(=O)N3)c1`?
Pol beta inh: 21%; GLS inhibitor: -13%; POLI inh: 26%; GCN5L2 inh: 0%; POLK inh: -9%; Pol eta inh: -17%

How did CN(C)/C=C1\C(=O)ON=C1c1ccccc1 do in these assays?
Pol beta inh: 15%; GLS inhibitor: 0%; POLI inh: 35%; GCN5L2 inh: -4%; POLK inh: -15%; Pol eta inh: -2%

What do the screens show for `c1ccc2c(CCc3c[nH]c4ccccc34)ccnc2c1`?
POLI inh: 27%; POLK inh: -22%

What do the screens show for `CCOc1cc(N2C(=O)CC3CS(=O)(=O)CC32)c(OCC)cc1NC(=O)c1ccccc1` (stereo unspecified)?
Pol beta inh: 32%; GLS inhibitor: 22µM*; POLI inh: inconclusive; GCN5L2 inh: -4%; POLK inh: -1%; Pol eta inh: 7%

Results for Cc1cc(C)cc(Nc2cc(C(=O)NC3CCC(C)CC3)c3ccccc3n2)c1 (stereo unspecified) ?
Pol beta inh: -27%; GLS inhibitor: 4%; POLI inh: -8%; GCN5L2 inh: 1%; POLK inh: -27%; Pol eta inh: 89µM*

Results for COC(=O)/C=C1/SC(=Nc2ccc(Cl)c(Cl)c2)NC1=O ?
Pol beta inh: 24%; GLS inhibitor: 6%; POLI inh: -26%; GCN5L2 inh: -8%; POLK inh: -10%; Pol eta inh: 79µM*

What do the screens show for `CN(C)S(=O)(=O)c1ccc2c(c1)N(CC(=O)Nc1ccc(OC(F)(F)F)cc1)C(=O)CS2`?
Pol beta inh: 1%; GLS inhibitor: 2%; POLI inh: -13%; GCN5L2 inh: -2%; POLK inh: 18%; Pol eta inh: -9%

Results for CCOC(=O)c1c(S(=O)(=O)NCC(=O)N(C)c2ccc(C)cc2)c(C)n(C)c1C ?
Pol beta inh: 7%; GLS inhibitor: 5%; POLI inh: -5%; GCN5L2 inh: -2%; POLK inh: -14%[60.1 µM]; Pol eta inh: 45µM*

What do the screens show for `COc1cc(NC(=O)c2ccnc(N)c2)cc(C(=O)Nc2cccc(C(F)(F)F)c2)c1`?
Pol beta inh: 0%; GLS inhibitor: 2%; POLI inh: inconclusive; GCN5L2 inh: -5%; POLK inh: -3%; Pol eta inh: -12%

How did O=C(CSc1nc(-c2cccs2)nc2cc(=O)[nH]n12)Nc1ccccc1 do in these assays?
Pol beta inh: -21%; GLS inhibitor: inconclusive; POLI inh: 89µM*; GCN5L2 inh: 8%; POLK inh: inconclusive; Pol eta inh: inconclusive

How did O=C(c1cccc(S(=O)(=O)NCc2ccccc2)c1)N1CCCC1 do in these assays?
Pol beta inh: -10%; GLS inhibitor: -10%; POLI inh: 172%; GCN5L2 inh: -4%; POLK inh: -5%; Pol eta inh: -21%

What do the screens show for `O=C(NNC(=O)c1cc2ccccc2cc1O)Nc1ccccc1F`?
Pol beta inh: inconclusive; GLS inhibitor: 6%; POLI inh: -24%; GCN5L2 inh: -22%; POLK inh: -7%; Pol eta inh: -5%
